In ChEMBL document CHEMBL3988442, “University of Dundee, Small-Polar-MMV Screening Library” (2021):
For some assays here: Results with a measured potency or affinity are listed apart.

Key:
Parameters in all cases: scale not given: direction of the effect not stated beside the values
[1] = target: Protein translocase subunit SecA (Escherichia coli (strain K12)) (UniProt P10408); assay: Assay to Identify E. coli SecA ATPase Inhibitors; assay type: functional; conditions: 30 µM
[2] = target: T1, Ubiquitin-activating enzyme e1, putative (Leishmania donovani (strain BPK282A1)) (UniProt E9BSI1); assay: Leishmania donovani Ubiquitin Activating Enzyme (LdE1); assay type: functional; conditions: 30 µM
T1 sequence (whole entry): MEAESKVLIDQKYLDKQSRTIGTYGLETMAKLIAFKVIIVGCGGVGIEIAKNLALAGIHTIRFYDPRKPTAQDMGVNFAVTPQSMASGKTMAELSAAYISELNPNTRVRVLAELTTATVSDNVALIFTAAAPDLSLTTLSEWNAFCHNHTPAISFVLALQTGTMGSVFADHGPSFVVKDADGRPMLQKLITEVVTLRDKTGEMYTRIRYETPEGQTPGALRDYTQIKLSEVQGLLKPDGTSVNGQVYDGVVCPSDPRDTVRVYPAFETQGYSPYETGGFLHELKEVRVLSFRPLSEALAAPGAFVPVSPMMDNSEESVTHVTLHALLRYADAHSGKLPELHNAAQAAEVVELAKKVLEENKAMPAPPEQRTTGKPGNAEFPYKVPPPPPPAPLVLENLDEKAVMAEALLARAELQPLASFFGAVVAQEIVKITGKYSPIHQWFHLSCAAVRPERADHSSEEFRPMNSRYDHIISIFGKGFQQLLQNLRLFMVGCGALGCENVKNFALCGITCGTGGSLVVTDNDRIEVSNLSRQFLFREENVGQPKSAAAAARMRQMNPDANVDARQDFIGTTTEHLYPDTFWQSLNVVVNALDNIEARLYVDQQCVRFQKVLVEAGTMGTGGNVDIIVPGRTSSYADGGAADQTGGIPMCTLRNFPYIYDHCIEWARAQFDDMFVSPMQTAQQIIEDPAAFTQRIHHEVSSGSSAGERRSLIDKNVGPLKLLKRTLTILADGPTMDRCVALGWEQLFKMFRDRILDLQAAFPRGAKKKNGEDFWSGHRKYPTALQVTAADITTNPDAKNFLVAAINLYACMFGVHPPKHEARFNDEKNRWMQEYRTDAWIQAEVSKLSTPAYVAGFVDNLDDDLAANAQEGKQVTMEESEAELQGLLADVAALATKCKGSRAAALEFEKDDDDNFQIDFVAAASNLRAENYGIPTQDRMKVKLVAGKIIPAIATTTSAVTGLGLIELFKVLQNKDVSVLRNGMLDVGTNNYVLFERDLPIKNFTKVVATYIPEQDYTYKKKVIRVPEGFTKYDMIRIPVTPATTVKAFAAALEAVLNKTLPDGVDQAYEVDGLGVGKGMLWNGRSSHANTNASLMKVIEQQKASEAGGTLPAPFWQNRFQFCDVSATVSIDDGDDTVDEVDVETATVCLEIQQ

[3] = target: AMP-activated protein kinase, AMPK (Homo sapiens) (UniProt P54646+O43741+P54619+Q9UGJ0+Q9Y478+Q13131+Q9UGI9); assay: AMP-dependent Kinase enzyme assay. An in vitro enzyme assay that detects ADP turnover that is directly proportional to AMPK activity. This uses naive AMPK that is activated during the assay with MK-8722; assay type: functional; conditions: 30 µM
[4] = target: Sialic acid-binding Ig-like lectin 9 (Homo sapiens) (UniProt Q9Y336); assay: Hs-Siglec9 ALPHAscreen SOP 20170721; conditions: 10 µM
Sialic acid-binding Ig-like lectin 9 (Homo sapiens), sequence (Q9Y336 whole entry): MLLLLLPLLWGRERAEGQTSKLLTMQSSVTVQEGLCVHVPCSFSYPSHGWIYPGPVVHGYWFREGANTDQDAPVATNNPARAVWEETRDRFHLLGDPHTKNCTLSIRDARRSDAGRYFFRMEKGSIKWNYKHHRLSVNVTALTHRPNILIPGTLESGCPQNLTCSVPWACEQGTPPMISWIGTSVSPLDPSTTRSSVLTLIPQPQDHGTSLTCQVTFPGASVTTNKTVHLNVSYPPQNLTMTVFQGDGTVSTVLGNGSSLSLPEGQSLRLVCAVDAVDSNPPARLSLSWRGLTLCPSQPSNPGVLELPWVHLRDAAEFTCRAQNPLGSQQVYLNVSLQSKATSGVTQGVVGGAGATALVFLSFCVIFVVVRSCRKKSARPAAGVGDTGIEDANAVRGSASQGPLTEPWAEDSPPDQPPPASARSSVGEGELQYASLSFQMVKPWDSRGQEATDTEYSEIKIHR

[5] = tested on: Trypanosoma cruzi; assay: Trypanosoma cruzi phosphomannomutase and mannose-1-phosphate guanylyltransferase assay; assay type: functional; conditions: 10 µM
[6] = target: T2, Arginase-2, mitochondrial (Homo sapiens) (UniProt P78540); assay: in vitro enzyme assay to detect the production of urea directly proportional to the activity of Arginase II; assay type: functional; conditions: 33.3 µM; also: in the data most compounds retested in dose-response had high values
T2 sequence (whole entry): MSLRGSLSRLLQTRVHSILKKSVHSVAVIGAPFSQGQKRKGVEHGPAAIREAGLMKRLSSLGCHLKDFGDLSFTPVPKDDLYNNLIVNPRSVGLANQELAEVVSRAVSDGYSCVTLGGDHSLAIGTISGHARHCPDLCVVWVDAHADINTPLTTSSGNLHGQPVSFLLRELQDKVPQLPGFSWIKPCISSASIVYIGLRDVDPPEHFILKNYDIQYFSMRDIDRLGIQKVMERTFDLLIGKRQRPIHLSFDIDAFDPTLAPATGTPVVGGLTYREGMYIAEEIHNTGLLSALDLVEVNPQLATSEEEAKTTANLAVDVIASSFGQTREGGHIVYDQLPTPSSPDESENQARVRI

[7] = target: T3, Proteasome subunit beta (Trypanosoma cruzi) (UniProt O96673); assay: Trypanosoma cruzi proteasome chymotrypsin-like activity (TcProtChymo) assay.; also: in the data most compounds retested in dose-response had high values; assay type: functional; conditions: 9.37 µM
T3 sequence (whole entry): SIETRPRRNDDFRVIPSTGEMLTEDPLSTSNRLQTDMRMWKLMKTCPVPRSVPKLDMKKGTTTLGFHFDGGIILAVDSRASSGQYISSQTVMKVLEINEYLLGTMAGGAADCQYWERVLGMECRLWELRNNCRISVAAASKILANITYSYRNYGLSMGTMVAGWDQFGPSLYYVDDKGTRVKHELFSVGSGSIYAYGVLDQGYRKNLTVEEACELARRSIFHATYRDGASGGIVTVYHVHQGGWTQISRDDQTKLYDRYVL

[8] = species: Homo sapiens; assay: To identify inhibition of the IFN signalling (Jak-Stat) pathway via expression of an eGFP reporter gene under the control of an IFN-stimulated response element (ISRE) containing MxA promoter.; assay type: functional; conditions: 30 µM
[9] = target: T4, Tyrosyl-tRNA synthetase, putative (Trypanosoma cruzi (strain CL Brener)) (UniProt Q4DSP6); assay: Trypanosoma cruzi tyrosyl tRNA synthetase (TcYRS) _High Tyrosine SOP; assay type: functional; conditions: 30 µM; also: in the data most compounds retested in dose-response had high values
T4 sequence (whole entry): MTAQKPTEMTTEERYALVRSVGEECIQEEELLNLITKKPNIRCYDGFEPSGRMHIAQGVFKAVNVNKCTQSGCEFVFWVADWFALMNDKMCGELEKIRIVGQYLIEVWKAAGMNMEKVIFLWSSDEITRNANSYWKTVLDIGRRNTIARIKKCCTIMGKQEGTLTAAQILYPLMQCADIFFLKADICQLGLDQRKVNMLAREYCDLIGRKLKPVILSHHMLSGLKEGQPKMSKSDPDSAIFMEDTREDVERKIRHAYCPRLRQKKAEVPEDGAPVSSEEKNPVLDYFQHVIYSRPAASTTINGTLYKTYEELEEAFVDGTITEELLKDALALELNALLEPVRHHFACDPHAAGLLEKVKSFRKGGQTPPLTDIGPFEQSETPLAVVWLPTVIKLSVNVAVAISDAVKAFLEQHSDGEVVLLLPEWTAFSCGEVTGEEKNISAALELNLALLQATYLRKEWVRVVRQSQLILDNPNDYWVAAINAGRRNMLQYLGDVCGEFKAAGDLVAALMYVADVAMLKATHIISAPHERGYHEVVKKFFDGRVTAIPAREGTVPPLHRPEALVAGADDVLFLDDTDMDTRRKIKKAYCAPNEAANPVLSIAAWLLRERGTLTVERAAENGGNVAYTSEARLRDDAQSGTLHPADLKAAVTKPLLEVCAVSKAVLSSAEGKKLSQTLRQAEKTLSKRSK

[10] = target: T4, Tyrosyl-tRNA synthetase, putative (Trypanosoma cruzi (strain CL Brener)); assay: Trypanosoma cruzi tyrosyl tRNA synthetase (TcYRS) SOP; assay type: functional; conditions: 30 µM
[11] = target: Chromo domain-containing protein 1 (Saccharomyces cerevisiae (strain ATCC 204508 / S288c) (Baker's yeast)) (UniProt P32657); assay: ScCHD-1 Enzyme Inhibition Assay; assay type: functional; conditions: 30 µM; also: in the data most compounds retested in dose-response had high values
Chromo domain-containing protein 1 (Saccharomyces cerevisiae (strain ATCC 204508 / S288c) (Baker's yeast)), sequence (P32657 whole entry, the tested form may be a part): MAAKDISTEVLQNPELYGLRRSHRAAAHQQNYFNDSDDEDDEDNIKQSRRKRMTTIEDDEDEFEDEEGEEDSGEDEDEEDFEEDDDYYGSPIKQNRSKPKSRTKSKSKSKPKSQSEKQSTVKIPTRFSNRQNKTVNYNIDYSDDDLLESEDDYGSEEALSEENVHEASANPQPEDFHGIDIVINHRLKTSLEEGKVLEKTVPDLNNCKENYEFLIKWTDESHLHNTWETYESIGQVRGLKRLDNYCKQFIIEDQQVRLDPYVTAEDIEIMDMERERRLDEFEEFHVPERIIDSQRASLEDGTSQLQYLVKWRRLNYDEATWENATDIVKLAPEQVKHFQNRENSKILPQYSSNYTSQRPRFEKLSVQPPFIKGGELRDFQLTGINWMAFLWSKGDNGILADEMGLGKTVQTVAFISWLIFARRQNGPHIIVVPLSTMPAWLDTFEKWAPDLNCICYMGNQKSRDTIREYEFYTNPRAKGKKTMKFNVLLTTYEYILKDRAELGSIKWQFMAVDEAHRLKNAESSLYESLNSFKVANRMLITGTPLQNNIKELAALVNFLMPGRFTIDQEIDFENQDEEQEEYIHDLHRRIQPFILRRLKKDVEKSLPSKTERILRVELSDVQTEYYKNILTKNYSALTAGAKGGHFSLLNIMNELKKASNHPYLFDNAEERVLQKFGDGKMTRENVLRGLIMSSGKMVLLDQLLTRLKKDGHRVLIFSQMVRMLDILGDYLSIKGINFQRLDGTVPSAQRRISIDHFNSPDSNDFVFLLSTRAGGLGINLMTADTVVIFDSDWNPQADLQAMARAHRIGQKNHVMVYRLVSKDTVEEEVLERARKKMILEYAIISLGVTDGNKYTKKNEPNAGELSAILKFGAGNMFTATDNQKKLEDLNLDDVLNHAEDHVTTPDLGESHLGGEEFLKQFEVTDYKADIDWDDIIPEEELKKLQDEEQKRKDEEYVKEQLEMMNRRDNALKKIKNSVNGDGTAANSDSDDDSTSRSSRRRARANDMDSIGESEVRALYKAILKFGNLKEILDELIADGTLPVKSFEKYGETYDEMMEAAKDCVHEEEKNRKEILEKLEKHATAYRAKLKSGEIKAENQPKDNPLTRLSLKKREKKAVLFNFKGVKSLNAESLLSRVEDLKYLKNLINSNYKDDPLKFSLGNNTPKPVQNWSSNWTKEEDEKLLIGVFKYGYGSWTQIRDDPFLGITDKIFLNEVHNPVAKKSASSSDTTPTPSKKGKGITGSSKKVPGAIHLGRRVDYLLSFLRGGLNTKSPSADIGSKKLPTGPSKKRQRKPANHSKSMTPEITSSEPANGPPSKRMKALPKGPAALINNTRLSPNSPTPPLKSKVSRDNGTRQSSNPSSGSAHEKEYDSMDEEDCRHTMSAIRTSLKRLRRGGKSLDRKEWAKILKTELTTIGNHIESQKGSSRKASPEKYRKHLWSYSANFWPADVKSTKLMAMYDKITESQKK

Protein translocase subunit SecA (Escherichia coli (strain K12)), sequence (P10408 whole entry): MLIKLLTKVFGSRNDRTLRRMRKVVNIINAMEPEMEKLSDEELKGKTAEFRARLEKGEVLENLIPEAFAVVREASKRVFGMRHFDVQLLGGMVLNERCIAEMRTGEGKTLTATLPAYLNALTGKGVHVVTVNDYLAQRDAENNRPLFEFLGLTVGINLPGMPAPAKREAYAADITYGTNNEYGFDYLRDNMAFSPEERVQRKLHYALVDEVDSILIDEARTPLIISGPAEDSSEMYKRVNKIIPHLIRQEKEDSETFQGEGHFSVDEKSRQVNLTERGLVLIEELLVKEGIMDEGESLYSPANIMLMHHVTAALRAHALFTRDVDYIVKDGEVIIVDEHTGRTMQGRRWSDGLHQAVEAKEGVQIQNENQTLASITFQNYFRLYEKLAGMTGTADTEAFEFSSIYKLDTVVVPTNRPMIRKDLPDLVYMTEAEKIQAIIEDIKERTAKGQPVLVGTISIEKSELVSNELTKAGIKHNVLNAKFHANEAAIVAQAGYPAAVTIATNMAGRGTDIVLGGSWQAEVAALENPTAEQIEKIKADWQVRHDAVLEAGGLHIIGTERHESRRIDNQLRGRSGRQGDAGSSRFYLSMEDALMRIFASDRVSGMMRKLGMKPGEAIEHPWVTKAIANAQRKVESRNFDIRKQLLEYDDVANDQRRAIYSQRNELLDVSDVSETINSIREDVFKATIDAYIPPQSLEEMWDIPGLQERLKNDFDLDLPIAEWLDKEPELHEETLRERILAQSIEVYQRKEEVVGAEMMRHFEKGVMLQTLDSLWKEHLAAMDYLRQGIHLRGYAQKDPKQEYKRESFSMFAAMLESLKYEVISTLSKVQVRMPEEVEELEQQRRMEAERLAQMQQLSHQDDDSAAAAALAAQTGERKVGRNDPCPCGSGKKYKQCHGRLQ

SMILES	Percent Effect [1] [%]	Percent Effect [2] [%]	Percent Effect [3] [%]	Percent Effect [4] [%]	Percent Effect [5] [%]	Percent Effect [6] [%]	Percent Effect [7] [%]	Percent Effect [8] [%]	Percent Effect [9] [%]	Percent Effect [10] [%]	Percent Effect [11] [%]
Cc1ncsc1C(=O)NC1CCN(CC(=O)NCc2ccccc2)CC1	-3.36	13.2	0.646	1.72	2.71	-1.8	7.02	-2.18	9.36	16.1	-2.75
CNC(=O)c1cccc(CNC(=O)C2CC(=O)N(CCN(C)C)C2)c1 (configuration not stated)	-5.39	5.33	4.48	0.817	-2.63	-1.04	12.2	14.1	3.83	6.17	-3.88
CC(=O)N1CCC(C(=O)N(C)[C@@H]2CCC[C@@H](N3CCCC3)[C@@H]2O)CC1	-6.98	20.3	-7.25	-2.3	6.13	-2.09	13.4	13.2	5.38	22.1	-22.6
CC(NCc1ccc(F)cc1)c1ccc(OCC(=O)NC2CC2)cc1 (configuration not stated)	-1.43	6.33	9.48	-4.28	-6.26	-7.1	18	17	1.04	2.53	-17.3
CCC(=O)NCc1cc(Br)c(OC)c(OC)c1	-7.41	5.33	-0.145	4.49	4.19	-9.9	5.75	-1.33	1.64	11.1	-3.06
CC(C)c1nc(C2CCCN(C(=O)CCn3ccnc3)C2)no1 (configuration not stated)	-0.0893	24.3	-7.28	-4.78	1.42	-17.6	16.4	19.3	6.4	18.5	-10.5
N#Cc1ccnc(N2CCN(CC(O)c3cccc(F)c3)CC2)c1 (configuration not stated)	-4.31	2.7	0.651	-0.828	-3.42	3.72	2.83	-1.26	5.38	11.1	-2.53
CCc1nnc2n1CCN(C(=O)CN(C)Cc1ccccc1)C2	-2.83	7.89	-9.27	7.43	5.88	2.16	4.32	-5.24	4.43	18.5	-4.71
Cc1cnn(CCC(=O)N2CCCN(c3cccnn3)CC2)c1	1.07	3.8	1.28	0.558	1.74	-0.645	13.2	12.8	2.08	5.06	-16.1
CCn1nc(CC(C)C)cc1C(=O)NCCn1cccc1	-6.33	-1.39	1.75	1.17	-3.01	-3.09	11.6	-24.3	0	-2.56	1.57
COc1cccc(CN(C)C(=O)CN2CCN(CCO)CC2)c1	-2.96	8	-6.71	1.75	0.292	3.12	24.6	14.1	9.29	16.1	-7.41
N#Cc1ccccc1CN1C[C@@H]2CC[C@H](C1)N(Cc1cscn1)C2=O	-1.93	5.41	-3.34	8.56	-2.9	-1.91	9.14	-7.44	3.7	-14.6	-3.95
CC(=O)N(C)c1nc(CN2CCOC(Cn3cccn3)C2)cs1 (configuration not stated)	1.46	8.11	-1.27	15.7	3.09	17.1	15.9	10.3	4.76	12.2	-5.18
O=C([C@@H]1C[C@@H]2CCN(CCc3ccccc3)C[C@H]2O1)N1CCCC1	1.08	8	15	-9.77	-7.09	8.62	14.7	-9.49	4.25	8.97	0.575
Cc1cc(C)c2cc(CNCC3CCCO3)c3nn(C)c(=O)n3c2c1 (configuration not stated)	-1.56	9.46	5.25	0.0533	2.17	-1.62	7.96	27	2.15	9.09	-28.2
Cc1noc(C2CCN(C(=O)c3c(C)noc3C)CC2)n1	-3.97	10.8	-5.85	7.55	1.47	0.248	11.9	-25.3	6.45	13.6	-4.31
CN(CCc1ccccc1)c1cnn(CC(=O)N2CCSCC2)c(=O)c1	-1.2	0	19.7	12.4	-4.5	2.73	-1.6	4.15	1.07	2.5	0.365
Cc1ccc(C(C)NC(=O)Cc2c(C)nc3c(c2C)c(=O)[nH]n3C)o1 (configuration not stated)	-4.2	7.79	1.79	9.22	1.08	-11	10.7	1.96	1.07	6.17	1.13
N#CC1(C(=O)N2CCN(Cc3ccon3)CC2)CCC1	-1.32	5.06	1.56	6.56	-7.84	9.89	1.56	23.8	0.493	1.27	-3.39
COc1ccnc(N2CCN(C(=O)NCc3ccc(C)s3)CC2)n1	-4.33	15.6	6.59	2.69	4.6	1.47	5.42	-2.65	5.71	18.8	-0.255
N#Cc1ccccc1OCCN1CCCCC1Cn1cncn1 (configuration not stated)	-2.06	5.41	-28.6	8.52	5.94	-5.61	3.78	-11.9	12.3	16.1	-11.1
COCCNc1nc(C2CCCC2)nc2c1CCNCC2	-0.492	-2.7	-0.634	-1.74	4.83	1.91	-38.6	-3.26	10.1	19.5	-2.52
